# ± gives the uncertainty stated by the source. In all, about 9,900 compounds were measured (“viability index relative to DMSO control”: median about 1, lowest 2% from about 0.85 on). The list comes from a sample in which the lowest values are over-represented; it also holds similar structures and randomly drawn compounds.
# Tested on: Plasmodium falciparum NF54 stage V gametocytes
# Experiment: viability index relative to DMSO control (fraction); higher = less gametocyte killing
# Conditions: 2.5 µM, library set: Broad Institute DOS, incubation time: 72 h
# Method: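 Broad DOS informer set and blood-stage-active DOS compounds screened in duplicate at 2.5 µM against P. falciparum NF54 stage V gametocytes with the serum-free one-step SaLSSA (1536-well): 72 h at 37 °C under low oxygen, then saponin lysis and MitoTracker Red CMXRos staining, with high-content imaging. Viability index = viable-object count divided by the plate mean of DMSO wells (0 = killed, about 1 = inactive).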
row,SMILES,viability index
1,O=C(Cc1ccncc1)N1CCCCN2[C@@H](CO)[C@@H](c3ccc(C#Cc4ccccc4F)cc3)[C@@H]2C1,0.964 ± 0.047
2,C[C@@H]1CN([C@@H](C)CO)C(=O)CCCn2cc(nn2)CO[C@@H]1CN(C)C(=O)Oc1ccc2ccccc2c1,1.05 ± 0.019
3,O=C(Cc1ccncc1)N1CCCCN2[C@@H](CO)[C@H](c3ccc(C#Cc4ccccc4F)cc3)[C@@H]2C1,0.84 ± 0.22
4,O=C1CNC[C@H]2[C@H](c3ccc(Br)cc3)[C@H](CO)N12,1.05 ± 0.023
5,O=C(O)C[C@@H]1CC[C@H]2NC[C@@H](O)COC[C@@H]2O1,1.13 ± 0.034
6,O=C1CNC[C@@H]2[C@H](c3ccc(Br)cc3)[C@H](CO)N12,0.992 ± 0.074
7,COc1cccc(-c2ccc([C@H]3[C@@H](CO)N4CCCCN(C(=O)Cc5ccncc5)C[C@H]34)cc2)c1,1.06 ± 0.046
8,C/C=C/c1ccc([C@@H]2[C@@H]3CN(C(=O)C4CCOCC4)C[C@H]2N3)cc1,1.06 ± 0.011
9,O=C1CNC[C@H]2[C@@H](c3ccc(Br)cc3)[C@H](CO)N12,0.837 ± 0.14
10,O=C(Cc1ccncc1)N1CCCCN2[C@H](CO)[C@@H](c3ccc(C#Cc4ccccc4F)cc3)[C@@H]2C1,0.9619 ± 0.0014

# Source: the supplement of paper PMC4723716
